From PubChem
This is a sample that favours compounds with a hit; in the whole collection about 13% have one here.
Pf growth 48h = inhibits P. falciparum growth in the first generation, 48 h; P. falciparum luciferase growth in erythrocytes, 48 h; AID 504832; hit rate 5.9% among 310,000; Potency, µM (highest dose often 28.7 µM), for the others: top-dose activity change, negative = inhibition, usual class: inhibitors; also: potency is read from the fitted curve at half-maximal effect
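Firefly luciferase activity from engineered P. falciparum reports growth; inhibitors lower the luminescent signal. Cultures contained 2% hematocrit erythrocytes at 0.1% final parasitemia.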
Pf growth 96h = P. falciparum growth inhibition at 96 hour, primary screen for plastid delayed-death inhibitors. hit rate 6.9% among 320,000. Potency, µM (top dose mostly 28.7 µM), for inactives: at the top dose activity change, negative = inhibition, most hits filed as inhibitors. P. falciparum luciferase reporter growth, 96 h. AID 504834; also: potency is read from the fitted curve at half-maximal effect
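Delayed-death screen, second-generation endpoint: infected erythrocytes, 2% hematocrit, 0.05% parasitemia final; 96 hours at 37 C, 5% CO2; luciferase detection reagent; luminescence decrease equals reduced growth.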
HCV inh = blocks hepatitis C virus; AID 651820; Potency, µM (titrated, usually from 41.8 µM), inactives show at the highest dose activity change, negative = inhibition, most hits filed as inhibitors; Huh7.5.1 HCVcc-Cre infection, luciferase reporter, 44 h; hit rate 3.4% among 340,000; also: potency is read from the fitted curve at half-maximal effect
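Reporter virus HCVcc-Cre (~0.5 moi) infects cells exposed to compound; seeding density 1,000 cells/well with 4 h settling beforehand. Luminescence, 15 sec read, taken 44 h post-infection following a 15 min RT substrate incubation.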
HCMV inh = blocks human cytomegalovirus replication | HFF cells, HCMV-luciferase reporter, 72 h; active compounds read low | activity change, negative = inhibition, % at 57.5 µM | hit rate 4.5% among 410,000 | AID 1259415; in the data active = activity change below about -60%; inconclusive = no clear call, values can overlap the other calls; inactive = above about -39%
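After 16 h attachment at 37C, HFF cells received test compound and HCMV-luciferase (1 PFU/cell); reporter luminescence read 72 h later, data normalized against buffer-only and known inhibitor Salinomycin.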
Numbers without * were called inactive; ! = not confirmed by another sample. Unless noted, calls follow the shape of the dose curve; as a rule, active = well fitted inhibition curve with a large enough effect; inconclusive = small, poorly fitted or top-dose-only effect, or another doubt; inactive = no such curve, though single readings can be large or run the other way. % is scaled to controls: 0 for no effect and ±100 for the full control effect.

`COc1ccc(C(c2c(NC(=O)c3ccco3)sc(C)c2C)N2CCOCC2)cc1` (centres undefined) gave Pf growth 48h inconclusive, Pf growth 96h 10%, HCV inh inconclusive and HCMV inh -30.
COc1cc2c(cc1OC)N1C(=O)CC(OCC(=O)O)C3C4CC5(CCN5C(=O)C4=O)C2C31 (centres undefined) was read as Pf growth 48h 12µM*, Pf growth 96h 17%, HCV inh 12% and HCMV inh -11.
Screening CCn1c(C)c(C)c2cc(C(=O)NCCCN3CCCCC3C)ccc21 (centres undefined) returned Pf growth 48h -2%, Pf growth 96h 2%, HCV inh -25% and HCMV inh active!.
`CCOc1ccc(NC(=O)C2CCCN(c3nn4cc(-c5ccc(OC)cc5)nc4s3)C2)cc1` (centres undefined) gave HCMV inh active.
Screening Cn1cccc1Cc1nnc(SCC(N)=O)n1CCc1ccccc1 returned Pf growth 48h 2%, Pf growth 96h inconclusive, HCV inh 4% and HCMV inh 4.
For Cc1cc(C)n(S(=O)(=O)c2ccccc2)n1 the results were Pf growth 48h -1%, Pf growth 96h 5%, HCV inh -12% and HCMV inh -2.
`O=C(CCNC(=O)c1ccco1)Nc1nc(-c2ccccc2)cs1` gave HCV inh inconclusive and HCMV inh 164.
`Cc1ccc(-c2cc(C(=O)N3CCN(c4ccc(O)cc4)CC3)c3ccccc3n2)cc1` gave HCV inh inconclusive and HCMV inh 29.
Screening C[C@H](NC(=O)OC(C)(C)C)c1nnc(SCC(=O)c2ccc(Cl)cc2)o1 returned Pf growth 48h 10%, Pf growth 96h inconclusive, HCV inh inconclusive and HCMV inh -5.
`CCN(CC)c1ccc2c(cc1=O)[C@@H](NC)CCc1cc(OC)c(OC)c(OC)c1-2` gave Pf growth 48h inconclusive, Pf growth 96h -10%, HCV inh 0% and HCMV inh -92*.
`CCC(C)(C)n1nnnc1C(c1cc2cc(OC)c(OC)cc2[nH]c1=O)N1CCc2ccccc21` (centres undefined) gave Pf growth 48h 1µM*, Pf growth 96h inconclusive, HCV inh -4% and HCMV inh -7.
`CCOc1nc(NCc2ccco2)nc(Nc2ccc(OC)cc2)n1` gave Pf growth 48h -19%, HCV inh inconclusive and HCMV inh -11.
Screening Cc1ccc(-n2c(C)c3c(C)nnc(C)c3c2C)cc1N returned Pf growth 48h 36%, Pf growth 96h -5%, HCV inh inconclusive and HCMV inh -17.
For O=C1CCCC2=C1C(c1ccc(OS(=O)(=O)c3ccc(Cl)cc3)cc1)C1=C(CCCC1=O)O2 the results were Pf growth 48h inconclusive, Pf growth 96h 96%, HCV inh 13µM* and HCMV inh -38.
`CCOCCCNC(=O)C(NC(=O)CNC(C)=O)c1ccc(C)cc1` (centres undefined) gave Pf growth 48h 7%, Pf growth 96h 9.3µM*, HCV inh 2% and HCMV inh 9.
For COc1ccc([C@@H]2C[C@H](c3ccccc3)Oc3cc(OC)c(OC)c(OC)c32)cc1 the results were Pf growth 48h 9.3µM*, Pf growth 96h inconclusive, HCV inh -15% and HCMV inh 52.
`O=S1(=O)c2ccc(Br)cc2N2CCC[C@H]2CN1Cc1ccccc1` gave HCV inh inconclusive and HCMV inh -35.
`CN1C[C@@H]2C(c3ccc(C(F)(F)F)cc3)C3(c4ccc(C#N)cc4)CC2(C3)[C@H]1c1ccccc1` (some centres undefined) gave Pf growth 48h 12µM*, Pf growth 96h 12µM*, HCV inh 25% and HCMV inh -7.
Screening Cc1ccc(S(=O)(=O)N2CCCCC2)cc1C(=O)NCCc1ccccc1 returned Pf growth 48h inconclusive, Pf growth 96h inconclusive, HCV inh 18% and HCMV inh -6.
Screening CCc1ccccc1NC(=O)c1ccc(Cn2nc(N3CCN(c4ccccc4)CC3)ccc2=O)o1 returned HCMV inh -75*.
Screening CC(C)C[C@@H](COCc1ccc(F)cc1)N1CCN(C(=O)c2cccc(C(F)(F)F)c2)CCC1=O returned HCMV inh 32.
CCC(C)(C)NC(=O)C(Sc1ccccc1)c1ccccc1 (centres undefined) was read as Pf growth 48h inconclusive, Pf growth 96h 10µM*, HCV inh 7% and HCMV inh -25.
O=C(Nc1ccccc1)Nc1ccc2nnsc2c1 was read as Pf growth 48h -44%, Pf growth 96h inconclusive, HCV inh -11% and HCMV inh -19.
CN(CC(=O)NCc1ccccc1Cl)S(=O)(=O)c1ccc2c(c1)c(=O)n(C)c(=O)n2C was read as HCMV inh -13.
COc1ccc(/C=N\NC(=O)c2cc(O)c(O)c(O)c2)cc1CN1CCN(c2ccc(F)cc2)CC1 was read as Pf growth 48h 4.7µM*, Pf growth 96h inconclusive, HCV inh inconclusive and HCMV inh -27.
For CNC(=O)c1nn(-c2ccccc2)ccc1=O the results were Pf growth 48h 12%, Pf growth 96h 22%, HCV inh -5% and HCMV inh -4.
`CCCCOC(=O)Cn1nnc2sc(-c3ccccc3)cc2c1=O` gave HCMV inh 11.
`COc1ccc(NC(=O)[C@H](C)NC(=O)[C@@H]2Cc3ccccc3CN2C(=O)OC(C)(C)C)cc1` gave Pf growth 48h inconclusive, Pf growth 96h inconclusive, HCV inh -14% and HCMV inh active.
For CCOC(=O)c1[nH]c2ccccc2c1NC(=O)c1cc(OC)cc(OC)c1 the results were HCMV inh 6.
Screening C=CCN(c1ccccc1)S(=O)(=O)c1cccc(C(=O)N2CC(C)CC(C)C2)c1 (centres undefined) returned Pf growth 48h inconclusive, Pf growth 96h inconclusive, HCV inh 7.1µM* and HCMV inh -85*.
`Cc1ccc(C(=O)O/N=C(\N)c2ccccn2)c(C)c1` gave Pf growth 48h inconclusive, Pf growth 96h 33%, HCV inh inconclusive and HCMV inh -69*.
Clc1ccc(-n2nnnc2-c2cnc(-c3ccncc3)nc2-c2cccs2)cc1 was read as Pf growth 48h 4.7µM*, Pf growth 96h inconclusive, HCV inh 22µM* and HCMV inh -62*.
c1ccc2c(c1)OCCOCCOc1ccccc1OCCOCCO2 was read as Pf growth 48h -28%, Pf growth 96h inconclusive, HCV inh -5% and HCMV inh 1.
For Cc1cc(C)c(NC(=O)C2CCN(C(=O)N3CC(C)Oc4ccc(Cl)cc43)CC2)c(C)c1 (centres undefined) the results were HCMV inh -19.
`CCCc1nc2ccc(Br)cc2c(=O)n1-c1ccc([N+](=O)[O-])c(C(F)(F)F)c1` gave Pf growth 48h 12µM*, Pf growth 96h 34%, HCV inh inconclusive and HCMV inh -87*.
For COCCn1ccc2c(OCC(=O)NCCc3ccccc3)cccc2c1=O the results were Pf growth 48h inconclusive, Pf growth 96h inconclusive, HCV inh 10µM* and HCMV inh -4.
Screening CCCCn1c(=S)[nH]c2ccc(N3CCOCC3)cc2c1=O returned Pf growth 48h inconclusive and Pf growth 96h 8.3µM*.
For CN1CCN(C(=O)CN2C(=O)NC(C)(c3ccc4ccccc4c3)C2=O)CC1 (centres undefined) the results were Pf growth 48h 9%, Pf growth 96h inconclusive, HCV inh -16% and HCMV inh inconclusive.
